From PubChem BioAssay
Activity calls are given as the source filed them.

Tests used:
[1] = optical density shifts of acrAB sulA E. coli – strain DRC41, OD650, 48 h, E. coli filamentation inducer project, primary screen (AID 1152); conditions: higher = more signal, called active from +8 up or from −8 down;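 also: E. coli MC1000 strain DRC41 lacking acrAB efflux pump and sulA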
[2] = probe aLefty1 binding on compound microarray – biochemical, small-molecule microarray, 635/667 nm fluorescence, primary screen (AID 1153); conditions: higher = more signal;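 also: score merges spot fluorescence with signal-to-noise ratio from the scanned slide images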
[3] = plasmodial surface anion channel blockers, osmotic lysis – cell-based, P. falciparum Indochina, OD700, 1 h, primary screen (AID 1154); conditions: P. falciparum Indochina infected RBC osmotic lysis, higher = more signal, called active from +8 up or from −8 down
[4] = plasmodial surface anion channel blockers, osmotic lysis – cell-based, P. falciparum Indochina, OD700, 2 h, primary screen (AID 1155);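 also: lysis reports solute entry through the parasite surface anion channel PSAC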; conditions: P. falciparum Indochina infected erythrocytes, higher = more signal, called active from +8 up or from −8 down
[5] = changes in parasitized red cell lysis, either direction – P. falciparum Indochina, OD700, 3 h, PSAC antagonist project, primary screen (AID 1156); conditions: P. falciparum-infected erythrocytes, osmotic lysis, higher = more signal, called active from +8 up or from −8 down
[6] = plasmodial surface anion channel blockers, osmotic lysis – cell-based, P. falciparum Indochina, OD700, 18 h, primary screen (AID 1157); conditions: P. falciparum Indochina infected erythrocytes, osmotic lysis OD700, 18 h; higher = more signal, called active from +8 up or from −8 down
[7] = S6 kinase pathway phospho-S6 level changes – cell-based, A549, cytoblot, luminescence, serum-stimulated, primary screen (AID 1158); conditions: 5 h, higher = more signal;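 also: serum-stimulated A549 lung adenocarcinoma cells; signal is phosphorylated S6 detected by cytoblot immunostaining with HRP secondary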
[8] = molecular target: NADPH oxidase 2 (Homo sapiens) (UniProt P04839); assay: compounds shifting NOX2 Amplex Red fluorescence – cell-based, HEK293-NOX2, PMA-stimulated, NOX inhibitor project, primary screen (AID 1159); conditions: 45 min, higher = more signal, called active from +8 up or from −8 down; also: test concentration not given here
[9] = molecular target: NADPH oxidase 4 (Homo sapiens) (UniProt Q9NPH5); assay: compounds shifting NOX4 Amplex Red fluorescence – cell-based, HEK293-NOX4, tetracycline-induced, NOX inhibitor project, primary screen (AID 1160); conditions: HEK293-NOX4, Amplex Red H2O2 fluorescence, 45 min; higher = more signal, called active from +8 up or from −8 down
[10] = molecular target: NADPH oxidase 5 (Homo sapiens) (UniProt Q96PH1); assay: compounds shifting NOX5 Amplex Red fluorescence – cell-based, HEK293-NOX5, NOX inhibitor project, primary screen (AID 1161); conditions: HEK293-NOX5, ionomycin, 45 min, higher = more signal
NADPH oxidase 5 (Homo sapiens), sequence (Q96PH1 whole entry, looked up): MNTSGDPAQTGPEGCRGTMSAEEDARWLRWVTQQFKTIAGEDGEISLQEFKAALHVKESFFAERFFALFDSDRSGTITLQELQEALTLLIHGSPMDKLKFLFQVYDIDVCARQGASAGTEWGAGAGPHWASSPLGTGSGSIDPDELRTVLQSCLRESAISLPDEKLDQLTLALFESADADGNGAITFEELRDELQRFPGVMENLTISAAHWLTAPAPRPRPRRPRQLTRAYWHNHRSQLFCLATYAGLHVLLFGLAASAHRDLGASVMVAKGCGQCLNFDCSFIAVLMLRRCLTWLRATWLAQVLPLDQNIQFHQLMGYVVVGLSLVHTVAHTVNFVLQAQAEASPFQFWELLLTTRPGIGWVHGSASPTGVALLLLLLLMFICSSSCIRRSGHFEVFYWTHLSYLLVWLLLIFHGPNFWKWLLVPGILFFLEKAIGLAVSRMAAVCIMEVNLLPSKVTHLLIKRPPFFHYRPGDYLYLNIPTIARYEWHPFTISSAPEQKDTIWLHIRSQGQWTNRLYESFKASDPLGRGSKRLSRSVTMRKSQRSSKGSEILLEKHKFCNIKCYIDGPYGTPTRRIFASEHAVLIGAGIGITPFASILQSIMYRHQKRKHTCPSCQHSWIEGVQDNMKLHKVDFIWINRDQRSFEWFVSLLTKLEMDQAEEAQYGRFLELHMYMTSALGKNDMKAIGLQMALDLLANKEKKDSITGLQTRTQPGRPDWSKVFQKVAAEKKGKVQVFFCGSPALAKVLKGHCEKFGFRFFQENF

NADPH oxidase 4 (Homo sapiens), sequence (Q9NPH5 whole entry, looked up): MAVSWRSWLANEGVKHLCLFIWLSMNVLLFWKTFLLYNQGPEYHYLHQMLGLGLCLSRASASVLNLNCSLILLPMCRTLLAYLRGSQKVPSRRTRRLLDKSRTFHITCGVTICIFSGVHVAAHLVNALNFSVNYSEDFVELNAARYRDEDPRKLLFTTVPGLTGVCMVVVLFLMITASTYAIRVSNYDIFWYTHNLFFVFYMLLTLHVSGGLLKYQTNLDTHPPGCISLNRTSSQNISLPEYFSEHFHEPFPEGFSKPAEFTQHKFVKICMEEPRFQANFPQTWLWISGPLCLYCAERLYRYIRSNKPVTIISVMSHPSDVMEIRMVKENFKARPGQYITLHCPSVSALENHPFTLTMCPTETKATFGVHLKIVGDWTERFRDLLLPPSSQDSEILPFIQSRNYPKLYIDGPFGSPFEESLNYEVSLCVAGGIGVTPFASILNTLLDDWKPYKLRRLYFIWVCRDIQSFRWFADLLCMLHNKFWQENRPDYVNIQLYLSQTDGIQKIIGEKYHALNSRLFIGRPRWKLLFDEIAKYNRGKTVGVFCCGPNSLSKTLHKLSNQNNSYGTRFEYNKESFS
NADPH oxidase 2 (Homo sapiens), sequence (P04839 whole entry, looked up): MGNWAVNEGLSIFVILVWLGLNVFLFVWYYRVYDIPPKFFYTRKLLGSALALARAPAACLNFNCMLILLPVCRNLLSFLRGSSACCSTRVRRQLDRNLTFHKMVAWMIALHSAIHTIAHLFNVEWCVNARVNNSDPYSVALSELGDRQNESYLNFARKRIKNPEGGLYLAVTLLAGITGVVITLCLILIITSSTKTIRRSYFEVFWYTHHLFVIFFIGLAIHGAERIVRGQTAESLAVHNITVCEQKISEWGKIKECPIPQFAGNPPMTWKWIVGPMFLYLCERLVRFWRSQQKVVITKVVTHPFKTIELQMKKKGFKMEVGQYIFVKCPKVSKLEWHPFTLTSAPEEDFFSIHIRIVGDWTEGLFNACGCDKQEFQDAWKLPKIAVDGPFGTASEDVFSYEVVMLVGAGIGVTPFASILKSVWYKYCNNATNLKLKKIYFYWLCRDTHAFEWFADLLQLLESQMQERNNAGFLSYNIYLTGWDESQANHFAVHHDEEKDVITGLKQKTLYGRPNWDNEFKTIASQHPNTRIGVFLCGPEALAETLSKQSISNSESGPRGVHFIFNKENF

SMILES | z-score [1] | composite z-score [2] | z-score [3] | z-score [4] | z-score [5] | z-score [6] | z-score [7] | z-score [8] | z-score [9] | z-score [10]
CCCCCN1CC=CC23O[C@@H]4C=CCOC(=O)[C@@H]4[C@H]2C(=O)N(CCCO)[C@@H]3C1=O (stereo not given in full) | 3.22 (inactive) | -0.149 | -0.322 (inactive) | -0.397 (inactive) | 0.993 (inactive) | -0.501 (inactive) | 0.724 | -0.169 (inactive) | -0.724 (inactive) | -1.14
COc1cc2c(cc1O)C(C)N(Cc1cccc(OC(F)(F)F)c1)CC2 (stereo not given) | 0.126 (inactive) | -0.0015 | 2.96 (inactive) | 0.328 (inactive) | 2.09 (inactive) | 0.573 (inactive) | -0.0952 | -3.51 (inactive) | -2.46 (inactive) | -3.03
CC1=C2[C@@H](CCc3ccccc3)OB(O)C[C@@H]2n2c(=O)n(-c3ccccc3)c(=O)n2C1 | -0.616 (inactive) | -0.347 | 1.57 (inactive) | 0.323 (inactive) | -0.318 (inactive) | -0.31 (inactive) | 0.417 | -0.416 (inactive) | -1.61 (inactive) | -0.939
O=C1OCCC=C[C@H]2OC34C=CCN(Cc5ccccc5)C(=O)[C@H]3N(CCCO)C(=O)[C@@H]4C12 (stereo not given in full) | 2.94 (inactive) | -0.101 | 0.64 (inactive) | -0.306 (inactive) | 0.739 (inactive) | -0.996 (inactive) | 0.84 | -1.96 (inactive) | -2.93 (inactive) | -3.28
C=C[C@H](C)[C@@H](O)c1ccc(O)c2ccccc12 | 0.048 (inactive) | 0.169 | 1.01 (inactive) | 1.05 (inactive) | 0.0353 (inactive) | 1.02 (inactive) | -0.157 | -5.28 (inactive) | -1.05 (inactive) | 1.33
COc1ccc(C(=O)Nc2cccc(CN3C(=O)[C@]4(O[C@H](CC(=O)N5CCC[C@H]5CO)[C@@H]([Si](C)(C)c5ccc(OC)cc5)[C@@H]4C)c4ccccc43)c2)cc1 | 0.0295 (inactive) | -0.012 | 4.29 (inactive) | 1.45 (inactive) | -0.546 (inactive) | 0.451 (inactive) | 1.97 | 2.73 (inactive) | 1.65 (inactive) | 4.27
CCCCC(O)C1C=CC2C(=O)N(C3CCCCC3)C(=O)C2N1Nc1ccc(OC)cc1 (stereo not given) | -0.436 (inactive) | 0.366 | 3 (inactive) | 1.24 (inactive) | 0.517 (inactive) | 0.684 (inactive) | -0.62 | -0.937 (inactive) | -2.06 (inactive) | -1.43
O=C1O[C@@H](c2ccccc2)[C@@H](c2ccccc2)N2[C@@H](c3ccc(OCCO)cc3)[C@]3(C(=O)Nc4ccccc43)[C@@H](C(=O)Nc3nc4ccccc4s3)[C@H]12 | 0.515 (inactive) | 0.919 | 5.55 (inactive) | 2.55 (inactive) | 1.37 (inactive) | 2.01 (inactive) | 0.298 | 1.68 (inactive) | 1.24 (inactive) | 1.63
COCCCNC(=O)[C@@]1(CCC(=O)OC(C)(C)C)N=C(c2ccc(OCCCO)cc2)O[C@H]1c1ccccc1CN=[N+]=[N-] | 0.369 (inactive) | 0.428 | 23.2 (active) | 4.71 (inactive) | 1.35 (inactive) | 0.883 (inactive) | 0.0769 | 1.95 (inactive) | 2.2 (inactive) | 2.48
CCOC(=O)[C@H]1C/C=C/C[C@H](C(=O)OCC)C(=O)O[C@H]2[C@@H](OC)O[C@H](CO)[C@@H](OC(=O)Nc3ccc4c(c3)OCO4)[C@@H]2OC1=O | 1.2 (inactive) | -0.0727 | 4.49 (inactive) | 1.81 (inactive) | -0.564 (inactive) | 1.73 (inactive) | 0.483 | -1.09 (inactive) | -0.854 (inactive) | -0.02
CC(C)c1ccc(NN2C(C(O)c3cccc(O)c3)C=CC3C(=O)N(c4ccccc4)C(=O)C32)cc1 (stereo not given) | -0.833 (inactive) | 0.0523 | 8.05 (active) | 1.14 (inactive) | 1.5 (inactive) | 1.64 (inactive) | -0.83 | -2.01 (inactive) | -5.51 (inactive) | -4.13
CCOC(=O)C1=CCC(c2ccc(C#N)cc2)N(S(=O)(=O)c2ccc(C)cc2)C1 (stereo not given) | 0.26 (inactive) | 0.262 | 5.29 (inactive) | 1.12 (inactive) | 0.632 (inactive) | 0.557 (inactive) | -0.118 | 0.292 (inactive) | 0.62 (inactive) | -0.303
CCOC(=O)C1=CCC(c2ccc([N+](=O)[O-])cc2)N(S(=O)(=O)c2ccc(C)cc2)C1 (stereo not given) | -0.65 (inactive) | 0.0839 | 5.2 (inactive) | 1.91 (inactive) | -0.364 (inactive) | 0.781 (inactive) | -0.864 | 1.07 (inactive) | 0.135 (inactive) | 0.739
